High-throughput results: PubChem BioAssay, National Center for Advancing Translational Sciences (NCATS)
Pf Dd2 growth: Plasmodium falciparum Dd2 growth inhibition. P. falciparum Dd2 growth, SYBR Green, 72 h. Potency, µM (highest dose often 28.9 µM), for the others: at the top dose activity, negative = inhibition, usual class: inhibitors. 120,000 compounds, 4.3% hits; active = well fitted inhibition curve with a large enough effect;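 also: plate controls were DMSO vehicle for no effect and reference drug for full effect; nearly all actives have a fitted effect of over 65% in size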
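Infected erythrocytes (Dd2, 0.3% parasitemia, 2.5% hematocrit final) are added to compound in RPMI-1640/Albumax II medium, grown 72 h at 37C in low oxygen, then lysed with saponin/Triton-X containing SYBR Green and read by fluorescence.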
* hit, by the source's call; i = inactive; [ ] = remark or other dose. The full list was thinned out, with hits kept by preference. Potency is read from the fitted curve at half-maximal effect.

SMILES	Pf Dd2 growth
COc1ccc(-c2cc(-c3cccnc3)c3cncn3c2)cn1	-1%[44.1 µM]
CC1=C[C@@H](CNC(=O)COc2ccccc2)[C@H](C(C)C)C[C@H]1CC(=O)Nc1ccccn1	i
CC(C)C[C@H](CO)NC(=O)C[C@@H]1c2nc(NC(=O)C(C)(C)C)sc2C[C@@H]2[C@](C)(CO)[C@H](O)CC[C@]21C	8.9µM*
CNC(=O)N1CCCC1c1nc(C2CN(C(=O)Cc3cccc(F)c3)C2)no1 (centres undefined)	25%
Cc1ccc(NC(=O)CN2CCSc3ccc(S(=O)(=O)N4CCCC4)cc32)cc1	7.9µM*
Cc1ccc(NC(=O)c2ccc(-c3cccc(Cl)c3C)o2)cc1	20%
O=C(Nc1sc2c(c1C(=O)Nc1ccccc1)CCC2)c1ccc(Br)cc1	11%
Cc1cccc(NC(=O)N2CC=C(c3c[nH]c4ccccc34)CC2)c1C	3.2µM*
Cc1ccc(C)c(N2CCN(C(=O)Cn3c(C)c4cnn(-c5ccccc5)c(=O)c4c3C)CC2)c1	i
c1coc(CN2CC[C@H](c3nnc(-c4ccncc4)o3)C2)c1	i
Cc1cnc(CCN)n1C1CCC1	6%
Cn1cc(-c2cccc(CO)c2)c2nc(CNc3ccccc3)cn2c1=O	i
Cc1nn(-c2ccccc2)c(Oc2ccccc2F)c1CCC(=O)NCc1ccco1	7.9µM*
Cc1cc(C(F)(F)F)nc(CCNc2cc(C3CC(N)C3)nc(N)n2)n1 (centres undefined)	-21%
O=C1[C@H]2CN(Cc3cccc(Cl)c3F)C[C@H]2C(=O)N1Cc1ccc2c(c1)OCO2	16%
COC[C@H]1CCCN1Cc1nc(C2(O)CCN(C)CC2)cs1	-18%[44.1 µM]
Cc1cc(C)cc(Oc2nc3c(C)cccn3c(=O)c2/C=C(\C#N)c2nc3ccccc3s2)c1	0.89µM*
Cc1ccc(S(=O)(=O)c2cn(C)c3cc(N4CCCC4)c(F)cc3c2=O)c(C)c1	10µM*
CCCC(=O)N1CCC2(CC1)C(=O)N(CC)c1ccccc12	54%
COc1ccc(C(=O)N2CCOC3(CCN(C(=O)CCN)CC3)C2)cc1	8%
CSc1nc2c([nH]c3ccccc32)c(=O)n1-c1ccc(C)cc1	i
COCCN1C(=O)c2ccccc2C(C(=O)Nc2ccc(F)cc2)C12CCCCC2 (centres undefined)	-19%
CCCc1ccc(C2Sc3ccccc3NC3=C2C(=O)c2ccccc23)cc1 (centres undefined)	3.2µM*
CCn1cc(CNc2ccc(-c3ccccc3OC)nn2)cn1	12%
COc1ccc(CN2CCn3c(nn(-c4ccc(Cl)cc4)c3=O)C2)cc1	-6%
SMILES	Pf Dd2 growth
O=C(Cn1ncc2c1-c1ccccc1OC2)N1CCN(c2ccccc2)CC1	3%
CC1=C[C@@H](CNCCN(C)C)[C@H](C(C)C)C[C@H]1Cc1nnc(-c2ccc(C)cc2)o1	2.2µM*
CCCCC(=O)OC1=C(C(=O)c2ccccc2)N(CCC)S(=O)(=O)c2ccccc21	-24%
Cc1noc(C)c1S(=O)(=O)N1CCCCCCNC(=O)[C@@H]2CCC[C@@H]21	4%
CC(=O)N1CC(CO)C2(CCN(Cc3cccc(C#N)c3)CC2)C1 (centres undefined)	-7%
COC(=O)[C@@H]1Cc2ncn(Cc3ccc(OC)cc3)c2CN1Cc1cccc(C#N)c1	13µM*
O=C(c1ccoc1)N1C[C@@H](COc2ccncc2)[C@H](c2ccccn2)C1	-18%
CCCN(CC1CCOC1)S(=O)(=O)c1ccc(F)c(F)c1 (centres undefined)	20%[5.79 µM]
CN(Cc1ccccn1)c1ccc(-c2nc(Cc3ccc(F)cc3)no2)cn1	-27%
CN(C)c1ccc(NC(=O)c2sc3nc4c(cc3c2N)N2CCC4CC2)cc1	-17%
CCc1ccc(-n2nc(C)c3c(C(=O)N4CCN(c5ccccc5)CC4)cc(C)nc32)cc1	-12%
CCN(CC)c1cc(CCC(=O)N2CCN(c3cccc(OC)c3)CC2)ccn1	i
CCN(CC)Cc1ccc2c(c1)CN(C(=O)N(CC)CC)CCO2	-15%
COc1ccccc1NC(=O)CSC1=Nc2ccccc2C2=NC(CC(=O)NCc3ccccc3)C(=O)N12 (centres undefined)	97%
Cc1ccc(CN2C[C@@H]3C(=O)N(Cc4ccc5c(c4)OCO5)C(=O)[C@@H]3C2)cc1	-22%
CCc1ccc(NC(=O)[C@H](CSCc2ccccc2)N2Cc3ccccc3C2=O)cc1	i
CCCCc1cc(C[C@@H]2C[C@H](NC(=O)C(C)(C)C)C2(C)C)no1	i
OCCc1ccc(Nc2cnc3ccc(-c4cccc(CO)c4)nn23)cc1	i
Cc1nn(-c2ccccc2)c(Oc2cccc(F)c2)c1CCC(=O)NC(C)C	i
CCc1ccc(NC(=O)CSc2cn(CC(=O)N3CCCC3)c3ccccc23)cc1	-11%
COc1cccc(CNC(=O)CSc2nnc(C)c3c(C)n(-c4ccccc4)nc23)c1	-14%
O=C(Nc1ccc(Cl)cc1Cl)c1cn2c(n1)CN(C(=O)OCc1ccccc1)CC2	-8%
Cn1cc(S(=O)(=O)c2ccccc2)c(=O)c2cc(F)c(N3CCCC3)cc21	-16%
O=C(Nc1ccc2n(c1=O)C[C@H]1C[C@@H]2CN(C(=O)c2ccccn2)C1)c1cccs1	5%[44.1 µM]
Cc1cnc(NC(=O)c2ccc3c(c2)OCCN(C2CCC2)C3)s1	i
SMILES	Pf Dd2 growth
CCc1ccc(C(=O)CC2(O)C(=O)N(Cc3ccc(C)cc3)c3ccccc32)cc1 (centres undefined)	-22%
COc1cc(Cl)cc(CN2CCN(c3ncccc3C#N)CC2)c1OC	i
Cc1ccc(Nc2ncc(C(=O)N3CCN(c4cccc(Cl)c4)CC3)c3ccccc23)cc1Cl	i
Cc1ccc(-c2nnc(Nc3cccc(O)c3)c3ccccc23)cc1S(=O)(=O)N1CCOCC1	i
Cc1ccccc1-c1cc(C(=O)NCc2cnn(C)c2)c2c(c1)N(C)CCO2	-6%[44.1 µM]
NS(=O)(=O)c1ccc(CCNC(=O)CCn2c(=O)c3cccn3c3cccnc32)cc1	-2%
CCN(C(=O)C(NS(=O)(=O)c1ccc(Br)s1)c1ccccc1)c1ccc(C)c(C)c1 (centres undefined)	i
COc1ccccc1C(=O)NC[C@@H]1C=C(C)[C@H](CC(=O)N2CCCC2)C[C@H]1C(C)C	13µM*
COc1ccc(CCNC(=O)CCCCn2c(=O)c3ccccc3n(CC(=O)Nc3ccccc3C)c2=O)cc1OC	-18%
O=C(c1ccc[n+]([O-])c1)N1CCOC(CC(c2ccccc2)c2ccccc2)C1 (centres undefined)	-23%
Cc1ccn2c(Nc3ccc4c(c3)OCO4)c(-c3ccc(O)cc3)nc2c1	13µM*
Cc1ccc(Cl)cc1NC(=O)c1csnn1	-3%
COCC(=O)N[C@@H]1CN(Cc2ccc(C)c(C)c2)C[C@H]1CO	i
COc1ccc(NC(=O)N2CCC3(CC2)SCC(=O)N3c2ccc(OC)cc2)cc1	i
O=C1Nc2ccccc2C12CCN(Cc1cccnc1)CC2	-11%
Cc1ccc(C)c(CN2C(=O)c3ccccc3Sc3ccc(C(=O)NCc4ccc5c(c4)OCO5)cc32)c1	8.9µM*
COc1ccc(-c2nnc3ccc(N4CCN(c5ccccn5)CC4)nn23)nc1	13µM*
CC(=O)N1CCOc2cc(S(=O)(=O)NC(C)c3ccccc3)c(Cl)cc21 (centres undefined)	3%
